Screening results as filed in PubChem.
Mac1 fbg enh: enhancers of human CD11b/CD18 binding to fibrinogen. P05107+P11215. K562 CD11b/CD18 adhesion to fibrinogen, ATPlite luminescence. activation, % at 10 µM. 93,000 compounds, 0.07% hits;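 active = 10 µM primary screen giving 50% or more activity, confirmed by 40% or more on retest at that dose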
PTK2B oligo ant: blocks oligomerization of human Pyk2 in cells. Q14289. z-score (the deposit names both 25 µM and 10 µM). Q293 cells, Pyk2 FERM NanoBiT luminescence; active compounds read low. 99,000 compounds, 0.83% hits;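 active = Z-score of -3 or lower, scaled per plate to the spread of control and sample wells; inactive = z-score above -3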;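 also: negative z-score means lost luminescence so less FERM oligomerization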
Cav32 inh: blocks human Cav3.2 T-type calcium channel | O95180 | Cav3.2-expressing cells, Fluo-4 calcium fluorescence FDSS; active compounds read low | AID 449739 | 100,000 compounds, 4% hits | B-score at 10 µM;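 active = single-dose well whose peak fluorescence ratio is a statistical outlier from its plate by either plate-standardised score or position-corrected B-score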
MRP resist rev: MRP-mediated drug resistance reversal; 85,000 compounds, 0.04% hits; differential viability (reversal), % at 10 µM; H69AR cells + 2 uM doxorubicin, CellTiter-Glo, 72 h;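 active = viability drop by adding the cancer drug above about 55%, with treated viability meeting a 40% cutoff, limit read from the data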;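 also: larger differential means the compound sensitizes cells more to doxorubicin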
MRP-1 activ: MRP-1 activation | viability increase, % at 10 µM | H69AR cells + doxorubicin, viability rescue, CellTiter-Glo | 140,000 compounds, 0.61% hits;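 active = viability gain under doxorubicin at or above a set limit, the compound median plus 3 SD, cut at about 4.7% in these data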;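 also: MRP-1 overexpressing cells given doxorubicin 25 µM after compound pretreatment; 18-22 h compound pretreatment then 72 h with doxorubicin before readout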
Mac1 fbg inh: inhibitors of human CD11b/CD18 binding to fibrinogen. P05107+P11215. K562 CD11b/CD18 adhesion to fibrinogen, ATPlite luminescence; Mn2+ added to activate the integrin. inhibition, % at 10 µM. 93,000 compounds, 0.54% hits. AID 1497;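 active = primary inhibition of 50% or more at 10 µM, then 40% or more on retest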
Hits are given with their value. In the library only some 4.1% were active in any assay of this set; here they are far more common.

What do the screens show for `O=C(c1ccc(COc2ccc(Cl)cc2)o1)N1N=C(C(F)F)CC1(O)C(F)F` (stereo unspecified)?
MRP-1 activ: 5.6

Results for COc1cc(/C=C2\S/C(=N/S(=O)(=O)c3ccc(C)cc3)NC2=O)c([N+](=O)[O-])cc1OC ?
PTK2B oligo ant: inactive; Cav32 inh: -5.27; MRP resist rev: inactive; MRP-1 activ: inactive

How did O=C(Nc1ccccc1)c1ccccc1NS(=O)(=O)c1ccc(Cl)s1 do in these assays?
PTK2B oligo ant: inactive; Cav32 inh: -8.7; MRP-1 activ: inactive

How did CCOC(=O)N1CCC(NC(=O)c2ccc3c(Cl)c4c(nc3c2)CCCC4)CC1 do in these assays?
Cav32 inh: inactive; MRP-1 activ: inactive

How did Cc1cccc(NC(=O)C(c2cccc([N+](=O)[O-])c2)N2CCCCC2)c1 (stereo unspecified) do in these assays?
Mac1 fbg enh: inactive; PTK2B oligo ant: inactive; Cav32 inh: -8.05; MRP-1 activ: inactive; Mac1 fbg inh: inactive

Results for Cc1[nH]c2ccc(OC(=O)N3CCOCC3)cc2c1C(=O)OC(C)C ?
Mac1 fbg enh: inactive; PTK2B oligo ant: inactive; Cav32 inh: inactive; MRP resist rev: inactive; MRP-1 activ: inactive; Mac1 fbg inh: inactive

Results for Cc1ccc(C2=NNC(C(O)C(O)C(O)CO)S2)cc1 (stereo unspecified) ?
Mac1 fbg enh: inactive; PTK2B oligo ant: inactive; Cav32 inh: inactive; MRP-1 activ: inactive; Mac1 fbg inh: inactive

What do the screens show for `CCCC1=C(C(=O)OCC)C(c2cc(Cl)cc(OC)c2OCC(=O)OCC)NC(=O)N1` (stereo unspecified)?
Mac1 fbg enh: inactive; PTK2B oligo ant: -3.11; Cav32 inh: -5.17; MRP resist rev: inactive; MRP-1 activ: inactive; Mac1 fbg inh: inactive

What do the screens show for `Clc1ccccc1Cn1nnc2c(Nc3ccccc3)ncnc21`?
Mac1 fbg enh: inactive; PTK2B oligo ant: inactive; Cav32 inh: inactive; MRP-1 activ: 4.7; Mac1 fbg inh: inactive

How did O=C1/C(=C\c2ccncc2)SC(=S)N1C1CCCCC1 do in these assays?
MRP-1 activ: inactive

Results for CCOc1ccc(NC(=O)COC(=O)c2c(OC)cccc2OC)cc1 ?
MRP-1 activ: inactive

Results for COc1ccc(OCC(=O)N2CCN(c3cccc(Cl)c3)CC2)cc1 ?
Mac1 fbg enh: inactive; PTK2B oligo ant: inactive; Cav32 inh: -4.5; MRP resist rev: inactive; MRP-1 activ: inactive; Mac1 fbg inh: inactive

Results for COc1ccc(N(CCCN2C(=O)c3cccc4cccc(c34)C2=O)C(=O)c2cccs2)cc1 ?
MRP-1 activ: inactive

What do the screens show for `CCn1cc(C(=O)NCC2CCCO2)c(=O)c2cc(S(=O)(=O)N3CCCCCC3)ccc21` (stereo unspecified)?
Mac1 fbg enh: inactive; PTK2B oligo ant: inactive; Cav32 inh: inactive; MRP resist rev: inactive; MRP-1 activ: inactive; Mac1 fbg inh: inactive

What do the screens show for `COc1ccc(-n2c(Cc3ccccc3)nnc2SCC(=O)N2CCCc3ccccc32)cc1`?
PTK2B oligo ant: inactive; Cav32 inh: -8.49; MRP resist rev: inactive; MRP-1 activ: inactive

How did Cc1ccc(N(CC(=O)N/N=C/c2cc(C)n(-c3ccccc3)c2C)S(C)(=O)=O)c(C)c1 do in these assays?
Mac1 fbg enh: inactive; PTK2B oligo ant: inactive; Cav32 inh: -6.7; MRP-1 activ: inactive; Mac1 fbg inh: inactive

Results for O=C(CSc1nc2nc(-c3cccs3)cc(C(F)(F)F)c2c(=O)[nH]1)NCc1ccco1 ?
Mac1 fbg enh: inactive; PTK2B oligo ant: inactive; Cav32 inh: -4; MRP-1 activ: inactive; Mac1 fbg inh: inactive

How did CSc1cccc(NC(=O)CN(c2ccc(C)cc2C)S(C)(=O)=O)c1 do in these assays?
Mac1 fbg enh: inactive; PTK2B oligo ant: inactive; Cav32 inh: -7.9; MRP resist rev: inactive; MRP-1 activ: inactive; Mac1 fbg inh: inactive

How did COc1ccc(OCC(=O)N2CCN(c3cccc(C(F)(F)F)c3)CC2)cc1 do in these assays?
Mac1 fbg enh: inactive; PTK2B oligo ant: inactive; Cav32 inh: -6.9; MRP resist rev: inactive; MRP-1 activ: inactive; Mac1 fbg inh: inactive

Results for CCCc1nn(C)c(C(=O)Nc2ccc3ccccc3c2)c1Cl ?
MRP-1 activ: inactive

What do the screens show for `c1ccc(-n2nnnc2SCc2ccccn2)cc1`?
Mac1 fbg enh: inactive; PTK2B oligo ant: inactive; Cav32 inh: inactive; MRP resist rev: inactive; MRP-1 activ: inactive; Mac1 fbg inh: inactive

Results for CCOC(=O)N1CCC2(CC1)C(C#N)=C(N)Oc1n[nH]c(C)c12 ?
Mac1 fbg enh: inactive; PTK2B oligo ant: inactive; MRP resist rev: inactive; MRP-1 activ: inactive; Mac1 fbg inh: inactive

What do the screens show for `Cc1ccc(N2C(=O)[C@@H]3Cc4ccccc4CN3C2=O)cc1`?
Mac1 fbg enh: inactive; PTK2B oligo ant: inactive; Cav32 inh: inactive; MRP resist rev: inactive; MRP-1 activ: inactive; Mac1 fbg inh: inactive

Results for O=C(CSc1nc(-c2ccco2)cc(C(F)(F)F)n1)N1CCN(c2cccc(Cl)c2)CC1 ?
PTK2B oligo ant: inactive; Cav32 inh: inactive; MRP resist rev: inactive; MRP-1 activ: inactive

How did c1ccc(OCCn2cnc3ccccc32)cc1 do in these assays?
Mac1 fbg enh: inactive; PTK2B oligo ant: inactive; Cav32 inh: inactive; MRP resist rev: inactive; MRP-1 activ: inactive; Mac1 fbg inh: inactive

What do the screens show for `COC(=O)Cc1ccc(NC(=O)c2ccc(C(C)(C)C)cc2)cc1`?
Mac1 fbg enh: inactive; PTK2B oligo ant: inactive; Cav32 inh: -5.2; MRP resist rev: inactive; MRP-1 activ: inactive; Mac1 fbg inh: 59

How did Cn1nc(-c2ccc(Cl)cc2)c2cc(C(=O)N3CCN(c4ccccc4)CC3)sc21 do in these assays?
Mac1 fbg enh: inactive; Cav32 inh: inactive; MRP resist rev: inactive; MRP-1 activ: inactive; Mac1 fbg inh: inactive

How did Cc1cc(OCc2nc(-c3ccc(NC(=O)c4cccnc4)cc3)no2)ccc1Cl do in these assays?
PTK2B oligo ant: inactive; Cav32 inh: inactive; MRP-1 activ: inactive

Results for Cc1ccc(/C=N/NC(=S)N2CCOCC2)cc1 ?
MRP-1 activ: inactive
